# Data as given in ChEMBL document CHEMBL1961873, “Compounds: GSK PKIS; Assays: Nanosyn kinase panel” (2012).
# Tests used:
# [1] = biological target: Sphingosine kinase 1 (Homo sapiens) (UniProt Q9NYA1); conditions: at 1 µM;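 note: mean SPHK1 inhibition value reported from the GSK PKIS kinase panel screen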
# [2] = biological target: T1, Sphingosine kinase 2 (Homo sapiens) (UniProt Q9NRA0); conditions: at 0.1 µM
# T1 sequence (whole entry): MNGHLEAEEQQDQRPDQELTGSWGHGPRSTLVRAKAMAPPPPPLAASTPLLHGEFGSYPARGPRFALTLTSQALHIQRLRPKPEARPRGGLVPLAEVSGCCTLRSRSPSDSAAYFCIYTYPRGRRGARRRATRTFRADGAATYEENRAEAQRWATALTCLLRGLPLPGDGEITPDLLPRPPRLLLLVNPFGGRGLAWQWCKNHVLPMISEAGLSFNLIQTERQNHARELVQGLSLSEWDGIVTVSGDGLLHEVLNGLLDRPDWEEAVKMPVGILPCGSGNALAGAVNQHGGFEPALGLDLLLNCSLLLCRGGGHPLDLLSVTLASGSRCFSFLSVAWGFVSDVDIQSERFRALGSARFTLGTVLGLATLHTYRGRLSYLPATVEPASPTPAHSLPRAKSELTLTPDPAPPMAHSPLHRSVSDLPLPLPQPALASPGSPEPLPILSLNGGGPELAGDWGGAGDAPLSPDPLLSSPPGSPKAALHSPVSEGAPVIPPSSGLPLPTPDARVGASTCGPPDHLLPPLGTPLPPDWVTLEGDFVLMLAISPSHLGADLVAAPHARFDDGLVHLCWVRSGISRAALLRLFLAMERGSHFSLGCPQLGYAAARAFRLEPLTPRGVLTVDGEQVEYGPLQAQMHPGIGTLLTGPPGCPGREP
# [3] = biological target: T1, Sphingosine kinase 2 (Homo sapiens); conditions: at 1 µM
# [4] = biological target: Casein kinase II subunit alpha (Homo sapiens) (UniProt P68400); conditions: at 0.1 µM
# [5] = biological target: Casein kinase II subunit alpha (Homo sapiens) (UniProt P68400); conditions: at 1 µM
# [6] = biological target: T2, Inhibitor of nuclear factor kappa-B kinase subunit alpha (Homo sapiens) (UniProt O15111); conditions: at 0.1 µM
# T2 sequence (whole entry): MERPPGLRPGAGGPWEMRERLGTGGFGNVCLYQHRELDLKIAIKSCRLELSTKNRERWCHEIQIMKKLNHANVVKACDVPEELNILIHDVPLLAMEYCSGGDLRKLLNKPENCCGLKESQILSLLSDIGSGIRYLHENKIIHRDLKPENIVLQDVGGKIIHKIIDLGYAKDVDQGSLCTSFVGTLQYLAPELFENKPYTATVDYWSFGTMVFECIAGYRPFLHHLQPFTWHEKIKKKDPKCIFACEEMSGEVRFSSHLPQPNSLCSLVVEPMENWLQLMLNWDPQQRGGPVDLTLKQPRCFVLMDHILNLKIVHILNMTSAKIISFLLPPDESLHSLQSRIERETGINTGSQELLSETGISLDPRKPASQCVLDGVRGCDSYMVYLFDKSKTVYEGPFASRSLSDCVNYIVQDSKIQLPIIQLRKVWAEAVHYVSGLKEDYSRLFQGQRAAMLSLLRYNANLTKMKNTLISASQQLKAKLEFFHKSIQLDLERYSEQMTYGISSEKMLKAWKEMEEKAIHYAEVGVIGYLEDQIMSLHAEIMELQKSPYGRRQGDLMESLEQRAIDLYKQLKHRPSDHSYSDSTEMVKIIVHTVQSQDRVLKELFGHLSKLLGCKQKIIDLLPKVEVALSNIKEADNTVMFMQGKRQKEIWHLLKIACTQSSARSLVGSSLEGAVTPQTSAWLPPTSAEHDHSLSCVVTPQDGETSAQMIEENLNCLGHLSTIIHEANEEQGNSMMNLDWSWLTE
# [7] = biological target: T2, Inhibitor of nuclear factor kappa-B kinase subunit alpha (Homo sapiens); conditions: at 1 µM
# [8] = biological target: T3, Inhibitor of nuclear factor kappa-B kinase subunit beta (Homo sapiens) (UniProt O14920); conditions: at 0.1 µM
# T3 sequence (whole entry): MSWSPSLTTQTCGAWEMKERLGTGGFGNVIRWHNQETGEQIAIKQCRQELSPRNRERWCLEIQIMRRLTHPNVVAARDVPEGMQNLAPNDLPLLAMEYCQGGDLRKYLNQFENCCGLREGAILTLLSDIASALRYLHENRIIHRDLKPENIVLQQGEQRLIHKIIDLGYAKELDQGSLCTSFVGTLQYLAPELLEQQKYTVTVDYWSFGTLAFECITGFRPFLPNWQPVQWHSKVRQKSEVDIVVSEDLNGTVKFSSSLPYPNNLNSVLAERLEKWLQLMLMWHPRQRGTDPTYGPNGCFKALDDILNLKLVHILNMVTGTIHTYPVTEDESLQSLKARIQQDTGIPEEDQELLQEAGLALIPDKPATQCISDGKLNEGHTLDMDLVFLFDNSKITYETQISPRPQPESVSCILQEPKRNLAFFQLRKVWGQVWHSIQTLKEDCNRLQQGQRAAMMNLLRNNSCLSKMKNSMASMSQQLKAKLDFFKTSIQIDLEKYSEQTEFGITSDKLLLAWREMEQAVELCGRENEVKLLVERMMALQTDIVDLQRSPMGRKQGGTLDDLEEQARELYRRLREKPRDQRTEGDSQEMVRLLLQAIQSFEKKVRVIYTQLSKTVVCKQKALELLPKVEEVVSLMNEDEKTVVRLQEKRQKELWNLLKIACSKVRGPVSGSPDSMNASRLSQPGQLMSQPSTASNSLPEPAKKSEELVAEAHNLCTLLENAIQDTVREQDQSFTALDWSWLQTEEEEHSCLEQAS
# [9] = biological target: T3, Inhibitor of nuclear factor kappa-B kinase subunit beta (Homo sapiens); conditions: at 1 µM
# [10] = biological target: T4, Inhibitor of nuclear factor kappa-B kinase subunit epsilon (Homo sapiens) (UniProt Q14164); conditions: at 0.1 µM
# T4 sequence (whole entry): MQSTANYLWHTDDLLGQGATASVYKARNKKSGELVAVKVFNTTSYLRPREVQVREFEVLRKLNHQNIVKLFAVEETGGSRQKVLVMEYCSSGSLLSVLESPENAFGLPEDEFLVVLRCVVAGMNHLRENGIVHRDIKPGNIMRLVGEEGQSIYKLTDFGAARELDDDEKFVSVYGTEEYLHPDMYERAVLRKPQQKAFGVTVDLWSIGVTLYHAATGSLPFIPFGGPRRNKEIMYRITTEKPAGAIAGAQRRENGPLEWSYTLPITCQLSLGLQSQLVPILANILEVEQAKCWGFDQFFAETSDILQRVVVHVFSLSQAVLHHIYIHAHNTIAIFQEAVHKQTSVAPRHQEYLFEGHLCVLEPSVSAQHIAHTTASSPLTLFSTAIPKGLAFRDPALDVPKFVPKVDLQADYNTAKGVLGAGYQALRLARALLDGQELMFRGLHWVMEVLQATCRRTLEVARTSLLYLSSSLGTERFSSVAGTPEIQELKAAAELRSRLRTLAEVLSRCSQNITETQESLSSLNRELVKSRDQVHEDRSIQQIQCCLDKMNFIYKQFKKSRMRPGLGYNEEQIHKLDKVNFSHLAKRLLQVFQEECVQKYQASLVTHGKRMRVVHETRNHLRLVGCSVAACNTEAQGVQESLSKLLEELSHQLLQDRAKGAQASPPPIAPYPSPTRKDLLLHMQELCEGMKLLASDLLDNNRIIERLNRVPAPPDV
# [11] = biological target: T4, Inhibitor of nuclear factor kappa-B kinase subunit epsilon (Homo sapiens); conditions: at 1 µM
# [12] = biological target: T5, Serine/threonine-protein kinase Nek1 (Homo sapiens) (UniProt Q96PY6); conditions: at 0.1 µM
# T5 sequence (whole entry): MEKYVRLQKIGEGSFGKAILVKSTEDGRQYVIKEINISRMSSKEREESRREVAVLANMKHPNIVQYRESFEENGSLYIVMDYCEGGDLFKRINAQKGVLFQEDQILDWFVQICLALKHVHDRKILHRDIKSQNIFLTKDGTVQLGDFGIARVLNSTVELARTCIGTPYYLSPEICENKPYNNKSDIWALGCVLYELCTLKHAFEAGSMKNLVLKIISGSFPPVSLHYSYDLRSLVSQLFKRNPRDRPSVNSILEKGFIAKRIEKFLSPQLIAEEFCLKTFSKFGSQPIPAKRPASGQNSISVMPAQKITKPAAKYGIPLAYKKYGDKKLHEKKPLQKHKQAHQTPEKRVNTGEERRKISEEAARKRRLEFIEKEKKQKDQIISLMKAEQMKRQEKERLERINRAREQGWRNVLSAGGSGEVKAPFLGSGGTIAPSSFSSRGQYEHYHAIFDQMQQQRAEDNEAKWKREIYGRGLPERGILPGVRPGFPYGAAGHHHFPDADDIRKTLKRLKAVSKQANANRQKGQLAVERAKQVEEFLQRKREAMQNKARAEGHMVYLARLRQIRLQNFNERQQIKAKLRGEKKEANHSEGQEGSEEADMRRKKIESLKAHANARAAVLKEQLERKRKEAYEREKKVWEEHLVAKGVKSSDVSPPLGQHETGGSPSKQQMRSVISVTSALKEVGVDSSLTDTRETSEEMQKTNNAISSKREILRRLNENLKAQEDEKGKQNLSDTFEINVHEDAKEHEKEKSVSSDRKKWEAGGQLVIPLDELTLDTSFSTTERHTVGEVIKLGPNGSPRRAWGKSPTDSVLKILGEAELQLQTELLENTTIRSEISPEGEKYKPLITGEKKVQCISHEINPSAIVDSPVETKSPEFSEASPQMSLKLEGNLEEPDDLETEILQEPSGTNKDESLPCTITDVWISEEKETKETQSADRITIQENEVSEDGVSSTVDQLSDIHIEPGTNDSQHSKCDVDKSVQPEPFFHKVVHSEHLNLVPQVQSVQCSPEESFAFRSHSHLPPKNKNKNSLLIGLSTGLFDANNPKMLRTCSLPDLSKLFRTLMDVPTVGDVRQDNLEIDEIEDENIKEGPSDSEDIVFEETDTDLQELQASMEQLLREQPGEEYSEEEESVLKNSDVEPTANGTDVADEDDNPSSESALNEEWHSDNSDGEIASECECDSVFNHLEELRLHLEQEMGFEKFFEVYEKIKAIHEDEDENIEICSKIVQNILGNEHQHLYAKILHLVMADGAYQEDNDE
# [13] = biological target: T5, Serine/threonine-protein kinase Nek1 (Homo sapiens); conditions: at 1 µM
# [14] = biological target: T6, Serine/threonine-protein kinase Nek2 (Homo sapiens) (UniProt P51955); conditions: at 0.1 µM
# T6 sequence (whole entry): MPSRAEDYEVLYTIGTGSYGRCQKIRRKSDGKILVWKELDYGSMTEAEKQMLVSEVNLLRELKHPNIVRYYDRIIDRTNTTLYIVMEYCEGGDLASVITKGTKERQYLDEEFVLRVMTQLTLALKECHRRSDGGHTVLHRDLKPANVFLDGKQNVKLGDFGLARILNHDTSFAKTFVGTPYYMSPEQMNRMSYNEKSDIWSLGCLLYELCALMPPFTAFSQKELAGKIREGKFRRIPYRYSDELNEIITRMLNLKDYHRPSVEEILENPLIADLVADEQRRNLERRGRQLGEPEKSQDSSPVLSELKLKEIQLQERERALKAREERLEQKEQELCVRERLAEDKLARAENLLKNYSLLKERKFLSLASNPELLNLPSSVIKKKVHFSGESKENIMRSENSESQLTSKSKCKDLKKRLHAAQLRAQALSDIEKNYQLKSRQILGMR
# [15] = biological target: T6, Serine/threonine-protein kinase Nek2 (Homo sapiens); conditions: at 1 µM
# [16] = biological target: Serine/threonine-protein kinase Nek6 (Homo sapiens) (UniProt Q9HC98); conditions: at 0.1 µM
# [17] = biological target: Serine/threonine-protein kinase Nek6 (Homo sapiens) (UniProt Q9HC98); conditions: at 1 µM
# [18] = biological target: Serine/threonine-protein kinase Nek7 (Homo sapiens) (UniProt Q8TDX7); conditions: at 0.1 µM
# [19] = biological target: Serine/threonine-protein kinase Nek7 (Homo sapiens) (UniProt Q8TDX7); conditions: at 1 µM
# [20] = biological target: T7, Serine/threonine-protein kinase Nek9 (Homo sapiens) (UniProt Q8TD19); conditions: at 0.1 µM;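 note: reported value is the mean percent inhibition of NEK9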
# T7 sequence (whole entry): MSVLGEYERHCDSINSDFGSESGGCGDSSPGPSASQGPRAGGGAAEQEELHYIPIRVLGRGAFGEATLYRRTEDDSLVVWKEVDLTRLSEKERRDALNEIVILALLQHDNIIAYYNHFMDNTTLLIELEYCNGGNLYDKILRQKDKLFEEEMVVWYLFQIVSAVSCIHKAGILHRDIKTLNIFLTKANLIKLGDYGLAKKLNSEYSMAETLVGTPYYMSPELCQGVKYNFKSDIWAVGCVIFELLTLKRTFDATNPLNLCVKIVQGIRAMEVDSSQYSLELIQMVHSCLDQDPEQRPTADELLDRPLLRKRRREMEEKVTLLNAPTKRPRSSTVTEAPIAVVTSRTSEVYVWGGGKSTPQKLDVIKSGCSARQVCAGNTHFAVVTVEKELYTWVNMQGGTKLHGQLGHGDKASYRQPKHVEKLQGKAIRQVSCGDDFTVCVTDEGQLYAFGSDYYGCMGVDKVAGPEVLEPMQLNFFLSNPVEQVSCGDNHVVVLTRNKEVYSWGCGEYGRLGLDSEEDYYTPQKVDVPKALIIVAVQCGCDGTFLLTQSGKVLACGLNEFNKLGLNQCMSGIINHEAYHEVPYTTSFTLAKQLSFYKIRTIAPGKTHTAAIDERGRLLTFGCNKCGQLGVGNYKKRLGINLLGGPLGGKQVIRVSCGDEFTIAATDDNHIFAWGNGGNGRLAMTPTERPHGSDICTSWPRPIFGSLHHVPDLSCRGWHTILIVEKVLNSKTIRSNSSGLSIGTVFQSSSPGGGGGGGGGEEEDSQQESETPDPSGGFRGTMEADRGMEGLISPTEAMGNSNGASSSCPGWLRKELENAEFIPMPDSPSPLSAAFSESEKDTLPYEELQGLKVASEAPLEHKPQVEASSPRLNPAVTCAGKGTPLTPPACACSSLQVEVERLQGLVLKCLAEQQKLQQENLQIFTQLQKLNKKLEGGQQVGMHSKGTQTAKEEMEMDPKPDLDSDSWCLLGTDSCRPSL
# Sequence of Serine/threonine-protein kinase Nek6 (Homo sapiens) (Q9HC98 whole entry): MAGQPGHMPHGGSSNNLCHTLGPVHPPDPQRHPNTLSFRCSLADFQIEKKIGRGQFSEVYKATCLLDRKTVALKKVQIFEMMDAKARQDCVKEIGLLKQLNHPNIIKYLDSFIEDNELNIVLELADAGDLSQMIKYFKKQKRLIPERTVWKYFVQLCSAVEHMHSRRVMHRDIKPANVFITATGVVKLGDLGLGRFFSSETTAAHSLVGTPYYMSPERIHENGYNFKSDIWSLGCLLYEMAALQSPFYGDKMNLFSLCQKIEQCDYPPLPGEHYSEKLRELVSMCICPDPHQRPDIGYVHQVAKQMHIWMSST
# Sequence of Casein kinase II subunit alpha (Homo sapiens) (P68400 whole entry, looked up): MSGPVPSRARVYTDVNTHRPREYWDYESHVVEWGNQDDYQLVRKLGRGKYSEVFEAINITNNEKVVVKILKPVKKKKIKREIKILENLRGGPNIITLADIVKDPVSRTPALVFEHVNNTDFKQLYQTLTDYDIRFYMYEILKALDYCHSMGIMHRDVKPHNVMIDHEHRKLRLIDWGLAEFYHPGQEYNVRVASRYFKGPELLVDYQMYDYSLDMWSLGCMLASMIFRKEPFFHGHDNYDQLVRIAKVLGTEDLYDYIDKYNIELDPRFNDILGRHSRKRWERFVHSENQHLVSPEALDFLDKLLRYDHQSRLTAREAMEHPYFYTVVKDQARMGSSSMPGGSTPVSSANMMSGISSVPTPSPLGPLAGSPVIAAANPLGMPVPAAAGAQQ
# Sequence of Serine/threonine-protein kinase Nek7 (Homo sapiens) (Q8TDX7 whole entry, looked up): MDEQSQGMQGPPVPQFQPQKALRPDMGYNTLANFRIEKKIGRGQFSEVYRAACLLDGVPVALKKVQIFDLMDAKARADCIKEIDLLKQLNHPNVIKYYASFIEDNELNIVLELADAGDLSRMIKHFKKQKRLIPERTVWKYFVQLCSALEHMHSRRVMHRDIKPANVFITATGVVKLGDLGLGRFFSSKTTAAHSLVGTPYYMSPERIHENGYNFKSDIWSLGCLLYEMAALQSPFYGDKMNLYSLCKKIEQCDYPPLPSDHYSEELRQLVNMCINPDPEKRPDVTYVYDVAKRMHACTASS
# Sequence of Sphingosine kinase 1 (Homo sapiens) (Q9NYA1 whole entry): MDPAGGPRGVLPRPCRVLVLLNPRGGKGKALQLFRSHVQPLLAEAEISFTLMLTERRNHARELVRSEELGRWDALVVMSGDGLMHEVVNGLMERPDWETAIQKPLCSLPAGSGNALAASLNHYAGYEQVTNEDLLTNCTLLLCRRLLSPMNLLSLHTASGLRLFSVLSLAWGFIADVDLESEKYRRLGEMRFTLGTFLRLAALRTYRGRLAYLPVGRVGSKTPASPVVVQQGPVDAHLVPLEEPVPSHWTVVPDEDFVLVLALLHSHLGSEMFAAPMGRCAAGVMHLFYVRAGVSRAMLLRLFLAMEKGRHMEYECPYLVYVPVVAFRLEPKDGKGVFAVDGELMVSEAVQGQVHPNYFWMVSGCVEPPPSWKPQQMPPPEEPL
SMILES,inhibition [1] [%],inhibition [2] [%],inhibition [3] [%],inhibition [4] [%],inhibition [5] [%],inhibition [6] [%],inhibition [7] [%],inhibition [8] [%],inhibition [9] [%],inhibition [10] [%],inhibition [11] [%],inhibition [12] [%],inhibition [13] [%],inhibition [14] [%],inhibition [15] [%],inhibition [16] [%],inhibition [17] [%],inhibition [18] [%],inhibition [19] [%],inhibition [20] [%]
Nc1nccc(C#Cc2cncnc2Nc2ccc(OCc3cccc(F)c3)c(Cl)c2)n1,-0.71,0.13,-9.13,1.6,2.69,7.39,2.46,2.27,-0.17,4.71,6.36,2.09,3.18,4.14,5.98,1.4,-0.89,3.1,3.35,8.89
NS(=O)(=O)c1cccc(Nc2cc(-c3ccc(F)cc3)n[nH]2)c1,-0.2,0.87,-0.06,5.22,13.6,4.35,11.3,5.51,4.5,8.55,8.08,1.79,3.87,4.43,6.1,2.48,6.59,4.33,4.76,10.6
